Measured values reported in PubChem BioAssay AID504339 (National Center for Advancing Translational Sciences (NCATS), 2011).
The whole screen tested about 390,000 compounds, of which about 17,000 (4.4%) were called active. About 8% were inconclusive and are not listed. Shown is part of a subset that was picked to be rich in actives. Unmarked numbers belong to inactive results. The call rests on the fitted dose curve; in most records, active means well fitted inhibition curve with a large enough effect; inconclusive means small, poorly fitted or top-dose-only effect; inactive means no such curve, though single readings can be large or run the other way.
Further: nearly all actives have a fitted effect of over 50% in size.
On the % scale 0 is the no-effect control and ±100 the full control effect; potency means the concentration at half of the fitted maximal effect.

The molecules below were run against Lysine-specific demethylase 4A (Homo sapiens) (UniProt O75164) (assay: qHTS Assay for Inhibitors of JMJD2A-Tudor Domain). Conditions: AlphaScreen JMJD2A-Tudor / H3K4me3 peptide binding; series mostly up to 114 µM; activity change, negative = inhibition: at the top concentration.
Lysine-specific demethylase 4A (Homo sapiens), sequence (O75164 whole entry, looked up, the tested form may be a part): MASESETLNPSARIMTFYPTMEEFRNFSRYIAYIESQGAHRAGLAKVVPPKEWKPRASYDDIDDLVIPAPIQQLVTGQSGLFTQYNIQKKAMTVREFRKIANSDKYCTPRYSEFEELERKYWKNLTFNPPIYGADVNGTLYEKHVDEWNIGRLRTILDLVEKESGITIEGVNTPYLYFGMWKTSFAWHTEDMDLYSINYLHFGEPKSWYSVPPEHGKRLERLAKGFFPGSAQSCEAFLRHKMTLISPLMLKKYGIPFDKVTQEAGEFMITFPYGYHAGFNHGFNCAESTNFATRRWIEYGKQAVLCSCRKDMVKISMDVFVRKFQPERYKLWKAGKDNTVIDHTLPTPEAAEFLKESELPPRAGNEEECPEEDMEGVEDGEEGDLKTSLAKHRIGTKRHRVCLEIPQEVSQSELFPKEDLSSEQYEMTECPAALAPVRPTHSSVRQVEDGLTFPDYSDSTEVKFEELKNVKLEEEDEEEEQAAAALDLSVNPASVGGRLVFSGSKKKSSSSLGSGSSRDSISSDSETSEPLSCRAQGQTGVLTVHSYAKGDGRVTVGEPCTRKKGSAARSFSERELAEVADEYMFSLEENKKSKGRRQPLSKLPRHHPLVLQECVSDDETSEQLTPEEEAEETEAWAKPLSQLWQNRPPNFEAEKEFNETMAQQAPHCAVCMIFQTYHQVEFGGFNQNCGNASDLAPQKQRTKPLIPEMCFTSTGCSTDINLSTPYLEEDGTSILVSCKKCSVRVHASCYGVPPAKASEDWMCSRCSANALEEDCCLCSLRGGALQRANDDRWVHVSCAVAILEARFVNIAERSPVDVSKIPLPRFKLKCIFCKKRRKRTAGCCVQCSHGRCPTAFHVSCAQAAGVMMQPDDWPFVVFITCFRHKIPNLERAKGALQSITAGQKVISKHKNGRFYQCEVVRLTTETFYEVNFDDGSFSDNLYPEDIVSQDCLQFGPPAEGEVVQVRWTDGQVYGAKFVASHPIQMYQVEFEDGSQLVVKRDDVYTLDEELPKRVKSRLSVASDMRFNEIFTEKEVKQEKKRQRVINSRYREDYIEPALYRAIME
In the case of CCC(=O)Nc1c(C(=O)N2CCN(c3ccc(F)cc3)CC2)oc2ccccc12, the “activity change, negative = inhibition” value is reported as -26.9%. CCOc1ccc(OCC)c(NC(=O)CN(C)S(=O)(=O)c2cccc3nsnc23)c1 was tested, and the Potency was 50.1 µM (active). CCOc1cccc(-c2nn3c(-c4ccccn4)nnc3s2)c1 was tested, and the Potency was 79.4 µM (active). In the case of Cc1c(Cl)cccc1NC(=O)C1CCCN(c2ncnc3onc(C)c23)C1 (stereo not drawn), the “activity change, negative = inhibition” value is reported as -4.85%. Cc1c(Br)c([N+](=O)[O-])nn1CC(=O)N1CCN(Cc2ccccc2)CC1 was tested, and the “activity change, negative = inhibition” value was -4.12%. CCc1ccc(CN(Cc2ccco2)C(=O)c2ccccc2Cl)cc1 was tested, and the “activity change, negative = inhibition” value was -2.2%. For COc1ccc(N=C2C=CC(=O)O2)cc1, the Potency was 79.4 µM (active). For COc1cccc(-c2n[nH]c3c2C(c2cccc(O)c2)N(C)C3=O)c1 (stereo not drawn), the “activity change, negative = inhibition” value was -29.2%. CCC1=Nc2cc(C(=O)NCC(C)c3ccccc3)ccc2Sc2ccc(C)cc21 (stereo not drawn) was tested, and the “activity change, negative = inhibition” value was -12.7%. With CC(C)n1cnc2c(NCc3ccccc3)cc(OCC3CCN(C)CC3)cc21 the Potency was 39.8 µM (active). COC(=O)c1cc2occc2n1Cc1nc(-c2ccc(C)cc2)oc1C was tested, and the “activity change, negative = inhibition” value was -13.8%. COc1ccc(OC)c(NC(=O)CN(C)CCOc2ccc(Br)cc2)c1 was tested, and the “activity change, negative = inhibition” value was -21.7%. COc1ccc(/C=N/NC(=O)C2CC2)c(OC)c1OC was tested, and the “activity change, negative = inhibition” value was -1.92%. With COc1ccc(-n2c(SC)nc3sc4c(c3c2=O)CCN(C(C)=O)C4)cc1 the “activity change, negative = inhibition” value was -13.3%. With Cc1ccc2c(c1)-c1c(cnn1CC(=O)Nc1ccccc1C#N)CO2 the “activity change, negative = inhibition” value was -9.82%. Cc1ccc2oc3c(c(=O)c2c1)C(c1ccc([N+](=O)[O-])cc1)N(CCCN1CCOCC1)C3=O (stereo not drawn) was tested, and the “activity change, negative = inhibition” value was -12.9%. With CN(C(=O)CSc1nc2ccccc2n1Cc1ccccc1C#N)c1ccccc1 the “activity change, negative = inhibition” value was -17.2%. With COc1ccc(C2C3=C(CCCC3=O)N(CC(=O)O)C3=C2C(=O)CCC3)cc1 the “activity change, negative = inhibition” value was -20.6%. For C#CCOCCOCCOCCNc1nc(N2CCN(C(=O)[C@H](Cc3ccc(O)cc3)n3cc(C(N)CC(C)C)nn3)CC2)nc(N2CCN(C(=O)[C@H](CCC(=O)O)n3cc(C(N)[C@H](C)CC)nn3)CC2)n1 (stereo partly drawn), the Potency was 44.7 µM (active). With NC1=NC(c2cc(F)cc(F)c2)n2c(nc3ccccc32)N1 (stereo not drawn) the “activity change, negative = inhibition” value was -11.9%. In the case of COc1ccccc1CNCc1ccc(C(=O)O)s1, the “activity change, negative = inhibition” value is reported as -5.03%. With O=C(CSc1ncn[nH]1)Nc1ccnc2ccccc12 the “activity change, negative = inhibition” value was -14.5%. CCc1ccc(Sc2cc(C(=O)NCCCOC(C)C)c3ccccc3n2)cc1 was tested, and the “activity change, negative = inhibition” value was 15.6%. In the case of CCOC(=O)C1CCN(C(c2ccc(F)cc2)c2sc3nc(-c4ccco4)nn3c2O)CC1 (stereo not drawn), the “activity change, negative = inhibition” value is reported as 0%. With O=C(CSCc1cnn(-c2ccccc2)c1-n1cccc1)NCc1ccccc1Br the “activity change, negative = inhibition” value was -4.97%. In the case of O=C(CSc1nc(=O)n(Cc2cccnc2)c2c1CCC2)Nc1ccc(F)cc1F, the “activity change, negative = inhibition” value is reported as -1.3%. In the case of Cc1cccc(N2CCN(C3=C(c4ccccc4)C(=O)c4ccccc43)CC2)c1C, the Potency is reported as 5.62 µM (active). With Cc1ccc(C(=O)Nc2ccc(C)c(S(=O)(=O)N(C)C)c2)s1 the “activity change, negative = inhibition” value was -9.67%.
